13 molecules from PubChem BioAssay (EPA / NIEHS) can be followed below.

Read-out in assay [1]: Macrophage colony-stimulating factor (MCSF), CSF1 (gene 1435)
Nature of the assay: BSK_IMphg_MCSF: BioMAP Diversity Plus: IMphg Assay for Macrophage colony-stimulating factor (MCSF) Biomarker Activity (AID 2284293). The settings on record: primary human endothelial cells with macrophages. A digest of the protocol: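 Co-culture of human venular endothelial cells and macrophages, 24 hours of chemical exposure. M-CSF quantified by ELISA, with parallel SRB total-protein staining for cytotoxicity; activity fitted relative to DMSO.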

Read-out in assay [2]: Interleukin-10 (IL10), IL10 (gene 3586)
Nature of the assay: BSK_IMphg_IL10: BioMAP Diversity Plus: IMphg Assay for Interleukin-10 (IL10) Biomarker Activity (AID 2284294). The settings on record: primary human endothelial cells with macrophages. A digest of the protocol:
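Human venular endothelial cells cocultured with macrophages, dosed 24 h; IL-10 measured by ELISA, activity relative to DMSO. Cytotoxicity assessed in parallel cultures by sulforhodamine B total-protein staining.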

A short description of assay [3]: BSK_IMphg_SRB.Mphg: Macrophage Viability Assessment in the BioMAP Diversity Plus: IMphg Assay (AID 2284295). The note with it: primary human endothelial cells with macrophages. A digest of the protocol: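 Venular endothelial cells co-cultured with macrophages, read 24 h after dosing. Total protein measured by 0.1% SRB staining after 10% TCA fixation, absorbance at 560 nm. Fitted in positive direction against DMSO baseline.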

Read-out in assay [4]: Thrombomodulin, THBD (gene 7056)
Nature of the assay: BSK_LPS_Thrombomodulin: BioMAP Diversity Plus: LPS Assay for Thrombomodulin Biomarker Activity (AID 2284296). The settings on record: primary human HUVEC with PBMC. A digest of the protocol:
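Human umbilical vein endothelial cells co-cultured with PBMC and stimulated with LPS; cell-surface thrombomodulin measured by ELISA 24 hours after compound. Gain or loss versus DMSO; cytotoxicity checked by SRB staining in parallel cultures.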

Read-out in assay [5]: CD69, CD69 (gene 969)
Kind of assay: BSK_LPS_CD69: BioMAP Diversity Plus: LPS Assay for CD69 Biomarker Activity (AID 2284303). The settings on record: primary human HUVEC with PBMC. A digest of the protocol:
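Human umbilical vein endothelial cells co-cultured with PBMC under LPS stimulation, chemical exposure 24 h; cell-surface CD69 measured by ELISA and fitted in the positive direction versus DMSO.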

Assay [6] concerns TTR (gene 7276). Kind of assay: CCTE_GLTED_hTTR_0.5uM: CCTE's human Transthyretin (hTTR) Inhibition Assay, with 0.5uM TTR, Great Lakes Toxicology and Ecology Division (GLTED) Lab (AID 2284320). The procedure, abridged: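 Cell-free displacement assay in which human TTR at 0.5 uM was incubated with test chemical for 2 h. Displacement of the ANSA probe was read by fluorescence at 380 nm excitation/475 nm emission. Loss of signal was fitted in the positive direction versus DMSO.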

The nature of assay [7]: Tanguay_ZF_120hpf_MO24: Oregon State University Tanguay Lab 24 Hour Post-fertilization zebrafish Assay for Mortality (AID 2284389). The procedure, abridged:
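Dechorionated wild-type zebrafish embryos, 1 per well, statically exposed from 6 hpf at 28C, 0.64% DMSO final. Mortality scored as binary present/absent at 24 hpf by brightfield microscopy, relative to DMSO.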

The nature of assay [8]: Tanguay_ZF_120hpf_CRAN: Oregon State University Tanguay Lab 120 Hour Post-fertilization zebrafish Assay for Craniofacial Malformation (AID 2284397). The procedure, abridged:
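Dechorionated Tropical 5D wild-type zebrafish embryos, one per well, were statically exposed from 6 to 120 hpf at 28C in 0.64% DMSO, with 5uM trimethyltin chloride as positive control. Craniofacial malformation was scored present/absent by brightfield microscopy, relative to DMSO.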

Assay [9] can be described thus: Tanguay_ZF_120hpf_MORT: Oregon State University Tanguay Lab 120 Hour Post-fertilization zebrafish Assay for Mortality (AID 2284399). A digest of the protocol:
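Dechorionated wild-type Tropical 5D zebrafish embryos, one per well from 6 hpf, static exposure to 120 hpf at 28C in sealed dark plates, 0.64% DMSO final. Mortality scored as binary by brightfield at 24 and 120 hpf.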

The nature of assay [10]: Tanguay_ZF_120hpf_EDEM: Oregon State University Tanguay Lab 120 Hour Post-fertilization zebrafish Assay for Edema Malformation (AID 2284400). The procedure, abridged:
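Dechorionated Tropical 5D wild-type embryos, one per well, statically exposed from 6 to 120 hpf at 28C in 0.64% DMSO. Edema scored present/absent by brightfield microscopy at 120 hpf; dead embryos not scored; fit versus DMSO.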

The nature of assay [11]: Tanguay_ZF_120hpf_TCHR: Oregon State University Tanguay Lab 120 Hour Post-fertilization zebrafish Assay for Touch Responsive (AID 2284403). The procedure, abridged: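 Dechorionated Tropical 5D wild-type zebrafish embryos, one per well from 6 hpf, were statically exposed to 120 hpf at 28 °C (0.64% DMSO). Touch response was scored present/absent at 120 hpf and not scored in dead larvae.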

Assay [12] in a line: Tanguay_ZF_120hpf_ANY: Oregon State University Tanguay Lab 120 Hour Post-fertilization zebrafish Assay for Any Mortality and Malformation (AID 2284404). A digest of the protocol: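 Dechorionated Tropical 5D wild-type embryos, one per well from 6 hpf, static exposure in sealed, dark plates at 28C until 120 hpf, 0.64% DMSO final. Brightfield scoring of mortality and malformations as binary presence/absence, pooling 13 morphology endpoints.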

A short description of assay [13]: CCTE_Mundy_HCI_iCellGluta_NOG_NeuriteLength: CCTE's Neurite Outgrowth Assay in iCellGluta cells for Neurite Length, Mundy Lab (AID 2284318; active = hit-call score of the fitted dose curve at least 0.9, where 1 is the maximum). A digest of the protocol: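 Automated high-content imaging of betaIII-tubulin (Alexa Fluor-488) and Hoechst-stained cells gave neurite length, normalized to the DMSO baseline.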
Assay [14] in a line: CCTE_Mundy_HCI_iCellGluta_NOG_NeuronCount: CCTE's Neurite Outgrowth Assay in iCellGluta cells for Neuron Count, Mundy Lab (AID 2284340; active = hit-call score of the fitted dose curve at least 0.9, where 1 is the maximum;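 also: cells fixed about 48 h after compound addition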). A digest of the protocol: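 Neuron count read by automated high-content imaging of Hoechst 33342 and betaIII-tubulin/Alexa Fluor-488 labelling in human iPSC glutamatergic neurons. Activity fitted relative to DMSO.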
The nature of assay [15]: CCTE_Mundy_HCI_iCellGluta_NOG_NeuriteCount: CCTE's Neurite Outgrowth Assay in iCellGluta cells for Neurite Count, Mundy Lab (AID 2284342; active = hit-call score of the fitted dose curve at least 0.9, where 1 is the maximum;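 also: chemical exposure about 48 hours starting 2 hours after plating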).
In assay [16] the test system is SERPINA7 (gene 6906). Kind of assay: CCTE_GLTED_hTBG: CCTE's human Thyroxine-binding Globulin (TBG) Inhibition Assay, Great Lakes Toxicology and Ecology Division (GLTED) Lab (AID 2284343; active = hit-call score of the fitted dose curve at least 0.9, where 1 is the maximum;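 also: active chemicals lower fluorescence versus DMSO baseline by displacing probe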). A digest of the protocol: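 Human TBG incubated 2 h with test chemical; displacement of ANSA probe read by fluorescence, 380 nm excitation/475 nm emission. Loss of signal relative to DMSO.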

“And” between values parts separate entries of the source, which are not always exact repeats. Equal values may be shown once. Results filed as inconclusive are left out. More than one record can exist for a structure, and the calls need not agree. The source made the active and inactive calls. The calls were made as follows, unless noted: active = hit-call score of the fitted dose curve at least 0.9, where 1 is the maximum; inactive = score below 0.9.

As to `CNS(=O)(=O)C(F)(F)C(F)(F)C(F)(F)C(F)(F)C(F)(F)C(F)(F)C(F)(F)C(F)(F)F`, the result in assay [1], in [2], in assay [3], in assay [4], in assay [5] and in assay [7] was inactive. For the same molecule, the molecule was called inactive in assay [8] and in [11]. Moreover, the AC50 (commonly the concentration giving half of the maximal activity seen) is 17.9 µM (active) in assay [2]; 1.34 µM (active) in assay [6]; 56.9 µM (active) in assay [9]; 47.8 µM (active) in [10]; 55.5 µM (active) in assay [12].
Regarding `O=C(F)C1(F)C(F)(F)C(F)(F)C(F)(F)C(F)(F)C1(F)F`, the result in assay [1], in assay [2], in [3], in assay [4], in assay [5] and in assay [13] was inactive. In addition, the molecule was called inactive in assay [14], in assay [15], in assay [7], in assay [8], in [9] and in assay [10]. In addition, the molecule was classed as inactive in assay [11] and in assay [12]. For the same molecule, in assay [6], the AC50 is 32.9 µM (active).
For `C=CC(=O)OCC(F)(F)C(F)(F)C(F)(F)C(F)(F)C(F)(F)C(F)(F)C(F)(F)C(F)F`, the outcome in assay [1], in assay [2], in assay [3], in [4], in assay [5] and in [7] was inactive. For the same molecule, the molecule was classed as inactive in assay [8], in [9], in assay [10], in [11] and in assay [12]. Also, the AC50 in [3] is 7.9 µM (active); in [4] it was 26.9 µM (active); in [5], 23.2 µM (active); in assay [6] it was 1.84 µM (active).
Turning to `OCC(O)CC(F)(F)C(F)(F)C(F)(F)C(F)(F)F` (stereo not given), the result in [1], in assay [2], in assay [3], in [4], in assay [5] and in assay [7] was inactive. The result in assay [8], in [9], in assay [10], in assay [11] and in assay [12] was inactive. Further, the AC50 in assay [5] was 0.22 µM (active).
`FC(F)(F)C(F)(F)C(F)(F)C(F)(F)C(F)(F)C(F)(F)CC[Si](Cl)(Cl)Cl`: the outcome in assay [1], in assay [2], in [3], in [4], in [5] and in assay [7] was inactive. For the same molecule, the molecule was classed as inactive in assay [8], in assay [9], in assay [10], in assay [11] and in assay [12]. Further, the half-maximal activity concentration (AC50) in assay [3] is 0.0514 µM (active).
Take `O=C(O)C(F)(F)C(F)(F)C(F)(F)OC(F)(C(F)(F)F)C(F)(F)F`: the outcome in assay [1], in assay [2], in [3], in assay [4], in [5] and in [14] was inactive. In addition, the molecule was classed as inactive in assay [15], in assay [7], in assay [8], in assay [9], in assay [10] and in assay [11]. For the same molecule, in assay [12], the call was inactive. Moreover, the half-maximal activity concentration (AC50) in assay [6] is 0.321 µM (active).
Consider `NS(=O)(=O)C(F)(F)C(F)(F)C(F)(F)C(F)(F)C(F)(F)C(F)(F)F`, for which the AC50 in assay [1] was 4.34 µM (active); in [2], 28.1 µM (active) and 22.7 µM (active); in [5], 26 µM (active) and 22.3 µM (active); in assay [6] it was 0.329 µM (active); in assay [9], 11.1 µM (active); in [12] it was 10.6 µM (active). Also, the outcome in assay [1], in [3], in assay [4], in [7], in [8] and in assay [10] was inactive. Moreover, the molecule was classed as inactive in assay [11].
For `O=C(O)CCC(F)(F)C(F)(F)C(F)(F)F`, the result in [1], in assay [2], in assay [3], in [4], in [5] and in assay [13] was inactive. Also, the call in assay [14], in assay [15], in assay [7], in assay [8], in assay [9] and in [10] was inactive. Further, the result in assay [11] and in [12] was inactive. Besides, in assay [6], the AC50 was 17.6 µM (active).
In the case of `OCC(F)(F)C(F)(F)C(F)(F)C(F)(F)C(F)(F)C(F)(F)C(F)(F)C(F)(F)CO`, the AC50 in [1] was 39.7 µM (active); in assay [2], 21.5 µM (active) and 42.7 µM (active); in assay [3], 46 µM (active) and 39.8 µM (active); in [6], 2.78 µM (active); in assay [7], 72.8 µM (active); in assay [9], 19.6 µM (active). Besides, the AC50 in [12] was 16.7 µM (active). For the same molecule, the result in assay [1], in assay [4], in [5], in assay [8], in assay [10] and in assay [11] was inactive.
Consider `NC(O)(C(F)(F)F)C(F)(F)F`, for which the outcome in [1], in [2], in assay [3], in assay [4], in assay [5] and in [13] was inactive. For the same molecule, the call in [14], in [15], in assay [7], in [8], in assay [9] and in [10] was inactive. Moreover, the molecule was called inactive in assay [11] and in [12]. Further, in assay [5], the AC50 was 1.45 µM (active).
Take `NC(=O)C(F)(F)C(F)(F)C(F)(F)C(F)(F)C(F)(F)C(F)(F)C(F)(F)F`: the result in assay [1], in assay [2], in assay [3], in [4], in assay [5] and in assay [13] was inactive. Also, the outcome in assay [14], in [15], in assay [8], in assay [10] and in assay [11] was inactive. Further, the AC50 is 5.65 µM (active) in assay [6], 52.7 µM (active) in [7], 41.3 µM (active) in assay [9] and 43.4 µM (active) in assay [12].
As for `NC(=O)C(F)(F)C(F)(F)C(F)(F)C(F)(F)C(N)=O`, the result in assay [1], in assay [2], in [3], in assay [4], in assay [5] and in [13] was inactive. The molecule was called inactive in assay [14], in assay [15], in assay [7], in assay [8], in [9] and in assay [10]. Also, the molecule was classed as inactive in assay [11] and in assay [12]. The AC50 was 0.598 µM (active) in [4] and 44.1 µM (active) in [6].
With `O=C(O)C(F)(F)C(F)(F)C(F)(F)C(F)(F)C(F)(F)C(F)(F)C(F)F`, the result in [1], in assay [2], in assay [3], in assay [4] and in [5] was inactive. For the same molecule, the AC50 in assay [6] is 0.275 µM (active); in [16], 26.5 µM (active).
